Measurements: PubChem BioAssay AID1159580 (chemical genetic matrix, 2015)
Hit rate of the full screen: of about 5,500 compounds, about 2,000 (36%) were called active. Another 18% or so got no clear call; they are omitted. Rule as the data show it: active = normalized growth mostly below about 0.91 (no sharp cut-off); inconclusive = no clear call, values can overlap the other calls; inactive = mostly above about 0.92. This is one part of the list.

Test: chemical genetic growth profiling, strain panel (AID 1159580);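 also: tested at 20 µM; growth read once vehicle control cultures reached saturation at 30 °C; 1 = growth at the plate median or of vehicle wells; lower values mean less growth of the strain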
Conditions: growth OD

Measured: normalized growth

C[C@H](COc1ccccc1)N[C@H](C)[C@H](O)c1ccc(O)cc1
inactive: S. cerevisiae deletion strains, locus YJR043C, strain POL32, hits give low values 1.04 | S. cerevisiae deletion strains, locus YJR066W, strain TOR1, hits give low values 0.946 | S. cerevisiae deletion strains, locus YKL009W, strain mrt4, hits give low values 0.99 | S. cerevisiae deletion strains, locus YKL068W, hits give low values 0.989 | S. cerevisiae deletion strains, locus YKL085W, strain MDH1 (second series), hits give low values 0.977 | S. cerevisiae deletion strains, locus YKL085W, strain MDH1, hits give low values 0.977 | S. cerevisiae deletion strains, locus YKL160W, strain elf1, hits give low values 0.983 | S. cerevisiae deletion strains, locus YKL190W, strain CNB1, hits give low values 1 | S. cerevisiae deletion strains, locus YKR001C, strain vps1, hits give low values 1.01 | S. cerevisiae deletion strains, locus YKR026C, strain gcn3, hits give low values 0.993 | S. cerevisiae deletion strains, locus YKR091W, strain srl3, hits give low values 0.995 | S. cerevisiae deletion strains, locus YLL001W, strain dnm1, hits give low values 0.966 | S. cerevisiae deletion strains, locus YLL026W, hits give low values 1.01 | S. cerevisiae deletion strains, locus YLL041C, strain sdh2, hits give low values 0.993 | S. cerevisiae deletion strains, locus YLR027C, strain aat2, hits give low values 1.01 | S. cerevisiae deletion strains, locus YLR039C, strain RIC1, hits give low values 0.898 | S. cerevisiae deletion strains, locus YLR058C, strain SHM2, hits give low values 0.987 | S. cerevisiae deletion strains, locus YLR102C, strain apc9, hits give low values 0.99 | S. cerevisiae deletion strains, locus YLR113W, strain HOG1, hits give low values 0.962 | S. cerevisiae deletion strains, locus YLR221C, strain rsa3, hits give low values 0.974 | S. cerevisiae deletion strains, locus YLR258W, strain gsy2, hits give low values 0.997 | S. cerevisiae deletion strains, locus YLR262C, strain YPT6 (second series), hits give low values 0.929 | S. cerevisiae deletion strains, locus YLR262C, strain YPT6, hits give low values 1.04 | S. cerevisiae deletion strains, locus YLR268W, strain sec22, hits give low values 0.999 | S. cerevisiae deletion strains, locus YLR320W, strain mms22, hits give low values 0.97 | S. cerevisiae deletion strains, locus YLR330W, strain CHS5, hits give low values 0.988 | S. cerevisiae deletion strains, locus YLR342W, strain FKS1 (second series), hits give low values 1.01 | S. cerevisiae deletion strains, locus YLR342W, strain FKS1, hits give low values 0.997 | S. cerevisiae deletion strains, locus YLR357W, strain rsc2, hits give low values 0.95 | S. cerevisiae deletion strains, locus YLR370C, strain arc18, hits give low values 0.994 | S. cerevisiae deletion strains, locus YLR371W, strain rom2, hits give low values 0.98 | S. cerevisiae deletion strains, locus YLR384C, strain iki3, hits give low values 1 | S. cerevisiae deletion strains, locus YLR418C, strain cdc73, hits give low values 1.01 | S. cerevisiae deletion strains, locus YML016C, strain PPZ1, hits give low values 0.986 | S. cerevisiae deletion strains, locus YML032C, strain rad52, hits give low values 0.999 | S. cerevisiae deletion strains, locus YML120C, strain ndi1, hits give low values 0.985 | S. cerevisiae deletion strains, locus YML124C, strain tub3, hits give low values 0.983 | S. cerevisiae deletion strains, locus YMR058W, strain fet3, hits give low values 0.988 | S. cerevisiae deletion strains, locus YMR078C, strain ctf18, hits give low values 0.985 | S. cerevisiae deletion strains, locus YMR125W, strain sto1, hits give low values 0.984 | S. cerevisiae deletion strains, locus YMR129W, hits give low values 0.99 | S. cerevisiae deletion strains, locus YMR205C, strain PFK2, hits give low values 0.974 | S. cerevisiae deletion strains, locus YMR223W, strain ubp8, hits give low values 0.96 | S. cerevisiae deletion strains, locus YMR231W, strain pep5, hits give low values 1 | S. cerevisiae deletion strains, locus YMR307W, strain GAS1, hits give low values 1.05 | S. cerevisiae deletion strains, locus YNL067W, strain RPL9B, hits give low values 1 | S. cerevisiae deletion strains, locus YNL071W, strain lat1, hits give low values 1.01 | S. cerevisiae deletion strains, locus YNL128W, strain TEP1, hits give low values 0.979 | S. cerevisiae deletion strains, locus YNL183C, strain NPR1, hits give low values 0.95 | S. cerevisiae deletion strains, locus YNL209W, strain ssb2, hits give low values 0.994 | S. cerevisiae deletion strains, locus YNL233W, strain BNI4, hits give low values 0.979 | S. cerevisiae deletion strains, locus YNL248C, strain rpa49, hits give low values 0.985 | S. cerevisiae deletion strains, locus YNL250W, strain rad50, hits give low values 0.977 | S. cerevisiae deletion strains, locus YNL271C, strain bni1, hits give low values 0.993 | S. cerevisiae deletion strains, locus YNL298W, strain CLA4, hits give low values 0.989 | S. cerevisiae deletion strains, locus YNL307C, strain MCK1, hits give low values 0.988 | S. cerevisiae deletion strains, locus YNL322C, strain KRE1 (second series), hits give low values 0.998 | S. cerevisiae deletion strains, locus YNR049C, strain mso1, hits give low values 0.991 | S. cerevisiae deletion strains, locus YNR052C, strain pop2, hits give low values 0.987 | S. cerevisiae deletion strains, locus YOL012C, strain htz1 1.14 | S. cerevisiae deletion strains, locus YOL147C, strain pex11, hits give low values 0.99 | S. cerevisiae deletion strains, locus YOR001W, strain rrp6, hits give low values 1.01 | S. cerevisiae deletion strains, locus YOR061W, strain CKA2, hits give low values 0.994 | S. cerevisiae deletion strains, locus YOR069W, strain VPS5, hits give low values 0.98 | S. cerevisiae deletion strains, locus YOR070C, strain gyp1, hits give low values 0.993 | S. cerevisiae deletion strains, locus YOR080W, strain dia2, hits give low values 1 | S. cerevisiae deletion strains, locus YOR083W, strain WHI5, hits give low values 0.987 | S. cerevisiae deletion strains, locus YOR106W, strain vam3, hits give low values 0.979 | S. cerevisiae deletion strains, locus YOR136W, strain idh2, hits give low values 0.999 | S. cerevisiae deletion strains, locus YOR144C, strain elg1, hits give low values 0.999 | S. cerevisiae deletion strains, locus YOR184W, strain ser1, hits give low values 1 | S. cerevisiae deletion strains, locus YOR231W, strain MKK1, hits give low values 0.948 | S. cerevisiae deletion strains, locus YOR265W, strain rbl2, hits give low values 1.01 | S. cerevisiae deletion strains, locus YOR270C, strain vph1, hits give low values 0.978 | S. cerevisiae deletion strains, locus YOR290C, strain snf2, hits give low values 0.938 | S. cerevisiae deletion strains, locus YOR316C, strain cot1, hits give low values 0.986 | S. cerevisiae deletion strains, locus YPL051W, strain arl3, hits give low values 0.982 | S. cerevisiae deletion strains, locus YPL055C, strain LGE1, hits give low values 0.965 | S. cerevisiae deletion strains, locus YPL078C, strain atp4, hits give low values 0.993 | S. cerevisiae deletion strains, locus YPL106C, strain sse1, hits give low values 0.948 | S. cerevisiae deletion strains, locus YPL240C, strain hsp82, hits give low values 1.01 | S. cerevisiae deletion strains, locus YPL256C, strain CLN2, hits give low values 0.926 | S. cerevisiae deletion strains, locus YPR119W, strain clb2, hits give low values 0.99 | S. cerevisiae deletion strains, locus YPR141C, strain kar3, hits give low values 0.975 | S. cerevisiae deletion strains, locus YPR163C, strain tif3, hits give low values 0.989 | S. cerevisiae deletion strains, locus YPR167C, strain met16, hits give low values 0.993 | S. cerevisiae deletion strains, strain wtn01, hits give low values 0.986 | S. cerevisiae strains, strain wild type, hits give low values 0.993
